# Source: article PMC11062922 (Nature Chemical Biology, 2023)
# Like-named read-outs stand apart in the source and are kept apart here.
# How the values were obtained:
# Design in all cases: species or system human, MV4-11 + K-562 + COLO205 + SK-N-BE2 + OVCAR-8
# PIK3CA = conditions: read-out: apparent Kd, n = 1
# PIK3C3 = conditions: read-out: apparent Kd, n = 1
# ROCK2 = conditions: read-out: apparent Kd, n = 1
# PLK1 = conditions: read-out: apparent Kd, compound concentrations: 100 nM and 1000 nM (sheet 'Samples'), n = 1
# ROCK1 = conditions: read-out: apparent Kd, n = 1
# TESK1 = conditions: read-out: apparent Kd, n = 1
# [1] = compound concentrations:100 nM and 1000 nM (sheet 'Samples')
# [2] = compound concentrations: 100 nM and 1000 nM (sheet 'Samples'), CATDS: 1
smiles,measurement,setting,value
Cl.O=S1CCN(Cc2ccc(-c3ccc4ncnc(Nc5ccc(OCc6ccccc6)c(Cl)c5)c4c3)o2)CC1 [GW583373A],potency estimated from few doses,PIK3CA; [1],0.213 µM
Nc1ncc(-c2ccc3nccc(-c4ccncc4)c3c2)cc1S(=O)(=O)N1CCCCC1 [GSK1693850A],potency estimated from few doses,"PIK3C3; compound concentrations: 100 nM and 1000 nM (sheet 'Samples'), CATDS: 6.5868178094699706E-2",1.12 µM
same,potency estimated from few doses,"PIK3CA; compound concentrations: 100 nM and 1000 nM (sheet 'Samples'), CATDS: 0.402374173970307",0.00674 µM
CSc1nn2c(=O)cc(N3CCOCC3)nc2n1Cc1cccc(Cl)c1Cl [GSK2347225A],potency estimated from few doses,"PIK3C3; compound concentrations: 100 nM and 1000 nM (sheet 'Samples'), CATDS: 0.39036921617708198",0.041 µM
Cl.NC(=O)c1cccc(Nc2nccc(Nc3ccc(Oc4c(Cl)cccc4Cl)c(Cl)c3)n2)c1 [GW659009A],potency estimated from few doses,"PIK3CA; compound concentrations: 100 nM and 1000 nM (sheet 'Samples'), CATDS: 0.34504160600825701",0.183 µM
Nc1ncnc2c1nc(-c1ccccc1)n2-c1ccccc1 [SKF-97293],potency estimated from few doses,PIK3CA; [2],0.284 µM
O=c1cc(N2CCOCC2)nc2n(Cc3ccc(F)c(Cl)c3)ccn12 [GSK2297099A],potency estimated from few doses,PIK3C3; [1],0.912 µM
same,potency estimated from few doses,PIK3CA; [1],0.186 µM
COc1cccc(-n2ncc3c(N/N=C/c4cccc(F)c4)ncnc32)c1 [GW817394X],potency estimated from few doses,PIK3CA; [2],0.237 µM
CCn1c(-c2nonc2N)nc2ccccc21 [SB-693162],potency estimated from few doses,ROCK2; [1],1.82 µM
CN(C)S(=O)(=O)c1cc(-c2ccc3nccc(-c4cccc(S(N)(=O)=O)c4)c3c2)cnc1N [GSK1669921A],potency estimated from few doses,"PIK3CA; compound concentrations: 100 nM and 1000 nM (sheet 'Samples'), CATDS: 0.37789009746554098",0.023 µM
O=C(NCCNc1ccnc(Nc2ccc(F)cc2)n1)Nc1ccccc1F [GSK1379880A],potency estimated from few doses,"PIK3CA; compound concentrations: 100 nM and 1000 nM (sheet 'Samples'), CATDS: 0.78372192939813501",0.233 µM
O=c1cc(N2CCOCC2)nc2n(Cc3cccc(Cl)c3)ccn12 [GSK2296823A],potency estimated from few doses,PIK3C3; [1],0.667 µM
CC(C)c1ccc(O)cc1Nc1ccnc2ccc(C(F)(F)F)cc12 [GW482059X],potency estimated from few doses,"PIK3CA; compound concentrations: 100 nM and 1000 nM (sheet 'Samples'), CATDS: 0.44189081373448802",0.239 µM
CN(C)CCOc1ccc(-c2cc(-c3ccc(Cl)c(O)c3)c(-c3ccncc3)[nH]2)cc1.CN(C)CCOc1ccc(-c2cc(-c3ccc(Cl)c(O)c3)c(-c3ccncc3)[nH]2)cc1.Cl.Cl [SB-684387-B],potency estimated from few doses,"PIK3CA; compound concentrations: 100 nM and 1000 nM (sheet 'Samples'), CATDS: 0.97128160740856295",0.016 µM
Cc1nn2c(=O)cc(N3CCOCC3)nc2n1Cc1cccc(Cl)c1Cl [GSK2342769A],potency estimated from few doses,PIK3C3; [1],0.0081 µM
COc1cccc(C2=C(N(C)c3ccccc3)C(=O)NC2=O)c1 [SB-334865],potency estimated from few doses,PLK1; CATDS: 1,1.42 µM
CC1=C(C(=O)Nc2ccc3[nH]ncc3c2)C(c2ccc(F)cc2)N=C(c2ccc(C(F)(F)F)nc2)N1 (centres unmarked) [GSK317354A],potency estimated from few doses,"ROCK1; compound concentrations: 100 nM and 1000 nM (sheet 'Samples'), CATDS: 0.52745543701192599",0.63 µM
same,potency estimated from few doses,"ROCK2; compound concentrations: 100 nM and 1000 nM (sheet 'Samples'), CATDS: 0.475261399355146",0.777 µM
CN(C)CCCn1c(-c2nonc2N)nc2cnccc21 [SB-751399-B],potency estimated from few doses,"ROCK1; compound concentrations: 100 nM and 1000 nM (sheet 'Samples'), CATDS: 0.43789550307339298",1.47 µM
same,potency estimated from few doses,"ROCK2; compound concentrations: 100 nM and 1000 nM (sheet 'Samples'), CATDS: 0.58263169675533599",0.821 µM
CCCNC(=O)Nc1ccc(N(C)c2ccnc(NC3CC3)n2)cc1 [GW818933X],potency estimated from few doses,"TESK1; compound concentrations: 100 nM and 1000 nM (sheet 'Samples'), CATDS: 0.44455887865749399",1.86 µM
CC1=C(C(=O)Nc2ccc3[nH]nc(C)c3c2)C(c2ccc(C(F)(F)F)cc2)CC(=O)N1 (centres unmarked) [GSK466314A],potency estimated from few doses,"ROCK1; compound concentrations: 100 nM and 1000 nM (sheet 'Samples'), CATDS: 0.49623940575875802",0.0944 µM
same,potency estimated from few doses,"ROCK2; compound concentrations: 100 nM and 1000 nM (sheet 'Samples'), CATDS: 0.50381802643412599",0.0916 µM
COC(=O)c1cccc(NC(=O)NC2CCN(c3ccnc(Nc4ccc(F)cc4)n3)C2)c1 (centres unmarked) [GSK1379725A],potency estimated from few doses,TESK1; [2],1.32 µM
CCn1c(-c2nonc2N)nc2cnc(Oc3cccc(NC(=O)c4ccc(N(C)C)cc4)c3)cc21 [GSK248233A],potency estimated from few doses,ROCK1; [1],0.23 µM
same,potency estimated from few doses,ROCK2; [1],0.181 µM
Nc1nonc1-c1nc2cnccc2n1C1CC1 [SB-736302],potency estimated from few doses,"ROCK1; compound concentrations: 100 nM and 1000 nM (sheet 'Samples'), CATDS: 0.19196895649818499",1.82 µM
same,potency estimated from few doses,"ROCK2; compound concentrations: 100 nM and 1000 nM (sheet 'Samples'), CATDS: 0.21159695131376299",1.38 µM
NC(=O)c1sc(-n2cnc3ccccc32)cc1OCc1ccccc1Br [GSK1023156A],potency estimated from few doses,PLK1; CATDS: 1,0.814 µM
N#Cc1ccc(C(=O)c2cnn(-c3ccc(F)cc3)c2N)cc1 [RO1153198-000],potency estimated from few doses,"TESK1; compound concentrations: 100 nM and 1000 nM (sheet 'Samples'), CATDS: 0.53853377364092803",1.53 µM
Cc1nnc(-c2ccc(C)c(-c3ccc(C(=O)O)cc3)c2)o1 [GW608005X],potency estimated from few doses,TESK1; [1],0.9 µM
CC1=C(C(=O)Nc2cc3cn[nH]c3cc2F)C(c2ccc(C(F)(F)F)cc2)CC(=O)N1 (centres unmarked) [GSK429286A],potency estimated from few doses,"ROCK1; compound concentrations: 100 nM and 1000 nM (sheet 'Samples'), CATDS: 0.46177660943925602",0.0578 µM
same,potency estimated from few doses,"ROCK2; compound concentrations: 100 nM and 1000 nM (sheet 'Samples'), CATDS: 0.48334108773041601",0.053 µM
Cl.NC(=O)c1cccc(Nc2nccc(Nc3ccc(Oc4cccc(Cl)c4)c(Cl)c3)n2)c1 [GW659008A],potency estimated from few doses,TESK1; [2],1.78 µM
COc1ccc2ncn(-c3cc(O[C@H](C)c4ccccc4C(F)(F)F)c(C(N)=O)s3)c2c1 [GSK317315A],potency estimated from few doses,PLK1; CATDS: 0.88975940081611404,0.128 µM
Cc1ccccc1COc1cc(-n2cnc3cc(Cl)ccc32)sc1C(N)=O [GW813349X],potency estimated from few doses,PLK1; CATDS: 1,1.57 µM
C[C@@H]1CC[C@H](C(=O)NC2CCCCC2)CN1c1cc(-c2ccc3c(N)n[nH]c3c2)nc(N)n1 [GSK2291363A],potency estimated from few doses,ROCK1; [1],2.01 µM
same,potency estimated from few doses,ROCK2; [1],1.45 µM
CC1=C(C(=O)Nc2ccc3[nH]ncc3c2)C(c2ccc(Cl)c(Cl)c2)CC(=O)N1 (centres unmarked) [GSK299115A],potency estimated from few doses,ROCK1; [1],0.112 µM
same,potency estimated from few doses,ROCK2; [1],0.14 µM
